Test results published in PubChem BioAssay (NCI).
This is part of a sample that, as a whole, favours compounds with a hit. Of some 79,000 tested, about 15% had one in any assay. The source made the active and inactive calls. Cut-off read from the data, not from the text of the source: active = growth inhibition above about 70%; inactive = the rest.

Assay: NCI Yeast Anticancer Drug Screen. Data for the mec2-1 strain (AID 157)
Conditions: S. cerevisiae mec2-1 strain, at 50.0 µM, active compounds read high
In short: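 Compounds were applied to mec2-1 yeast cells. Their growth was then compared with that of vehicle-treated cultures to give growth inhibition.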

| SMILES | growth inhibition |
| --- | --- |
| N#CC(CCN1CCC(Nc2ccccc2)(c2nnnn2C2CCCCC2)CC1)(c1ccccc1)c1ccccc1 | -16.6% (inactive) |
| CN(C)C(=O)O/N=C(\c1ccccc1)C(F)(F)F | -0.15% (inactive) |
| C1C[N-]CC[N-]1.C1C[N-]CC[N-]1.[Zn] | 99.5% (active) |
| CCC1CN(CC(=O)c2ccc(Br)cc2)CCO1 (centres undefined) | 3.35% (inactive) |
| CCOS(=O)(=O)c1ccc(C)cc1 | 8.25% (inactive) |
| O=NN1CCCCCCC1C(=O)O (centres undefined) | 6.55% (inactive) |
| CC1(C)c2ccccc2C(c2ccccc2)(c2ccccc2)[N+]1(C)C | 33.7% (inactive) |
| O=C(c1ccccc1)N1CC1 | 33.9% (inactive) |
| O=[N+]([O-])c1ccc(O)c(C=NCCN=Cc2cc([N+](=O)[O-])ccc2O)c1.[Zn+2] | 7% (inactive) |
| Cc1ccc(S(=O)(=O)N/N=C(\CCN2CCCC2)CC(c2ccccc2)c2c(O)c3ccccc3oc2=O)cc1 (centres undefined) | 9.1% (inactive) |
| O=C1C(Br)=CC2(C=C1Br)CCN=c1c(O)c3c(c(O)c12)=NC=N3 | 15.7% (inactive) |

Assay: NCI Yeast Anticancer Drug Screen. Data for the sgs1 mgt1 strain (AID 161);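 note: 0% = growth of cultures given vehicle only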
Conditions: S. cerevisiae sgs1 mgt1 strain, at 50.0 µM, active compounds read high
In short: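 Percent growth inhibition was derived by comparing compound-exposed mutant yeast with vehicle-exposed cultures. The strain carries alterations in DNA damage repair.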

| SMILES | growth inhibition |
| --- | --- |
| CCCCCCCCCCC(=O)O | 24.9% (inactive) |
| O=S=NN(CC(Cl)c1ccccc1)CC(Cl)c1ccccc1 (centres undefined) | 19.9% (inactive) |
| CCOP(=O)(OCC)C(O)C(C)C (centres undefined) | 5.2% (inactive) |
| CCOP(=O)(O)C1CCCC(C)[N-]1.CCOP(=O)(O)C1CCCC(C)[N-]1.CCOP(=O)(O)C1CCCC(C)[N-]1.[Ti+3] (centres undefined) | -6.55% (inactive) |
| [C-]#[O+].[C-]#[O+].[C-]#[O+].[C-]#[O+].[C-]#[O+].[CH3][Sn]([Cl])[c]1ccccc1.[Mn] | 89.7% (active) |
| O=C1NC2C(=CC(O)C(O)C2O)c2cc3c(cc21)OCO3 (centres undefined) | 35.8% (inactive) |
| Cc1ccc2c(c1)N(CCCl)c1c(ccc3ccccc13)S2 | -6.55% (inactive) |
| O=C(COc1ccc(Cl)cc1)Nc1ccc(Cl)cc1C(=O)c1ccccc1 | 17.3% (inactive) |
| NC(N)=Nc1nn[nH]n1 | -13.7% (inactive) |
| NNC(=O)Nc1ccc([N+](=O)[O-])cc1[N+](=O)[O-] | 34.7% (inactive) |
| Brc1ccc(Oc2ccc(Br)cc2Br)c(Br)c1 | 8.2% (inactive) |
| NS(=O)(=O)CC1CC[CH-]CC1.[Cl-].[Cl-].[Cl-].[Cl-].[Cl-].[Sb+5].c1ccncc1 | -10% (inactive) |
| Nc1nc(N)c(N)c(N)n1 | 14.6% (inactive) |
| [Cl][Hg][c]1cccs1 | 99.5% (active) |
| CCOP(=O)(NC(C)(C)C)OCC | -21.4% (inactive) |
| [CH3][Sb]([CH3])([CH3])([I])[I] | 0.15% (inactive) |
| CCOC(OCC)c1ccc(C(F)(F)F)cc1.[C-]#[O+].[C-]#[O+].[C-]#[O+].[Cr] | 25.8% (inactive) |
| OCCSCSCCO | 5.8% (inactive) |
| Cc1cccc(C)c1NC(N)=S | -10.6% (inactive) |
| COC1CCC2NCCNC2C1 (centres undefined) | -9.85% (inactive) |

| SMILES | growth inhibition |
| --- | --- |
| C[C@H](CCC1SC1(C)C)C1CCC2(C)C3=C(CC[C@]12C)[C@@]1(C)CC[C@H](O)C(C)(C)C1CC3 (some centres undefined) | -11.2% (inactive) |
| N#CC[CH2][Sn]([I])([c]1ccccc1)[c]1ccccc1 | 98% (active) |
| CCCCCCCCCCCCN(C)C | 35.9% (inactive) |
| CCN1CCOC(O)(c2cc(Cl)cc(Cl)c2Cl)C1 (centres undefined) | 8.9% (inactive) |
| O=P(O)(O)CCc1ccccc1 | -5.2% (inactive) |
| CCOP(N)(=O)SC (centres undefined) | -11.8% (inactive) |
| CC1(C)OP(=O)(c2ccccc2)C=C1Br (centres undefined) | -23.4% (inactive) |
| O=S(=O)(Nc1ccc(-c2ccccc2)cc1)c1ccc([As](=O)(O)O)cc1 | 54.2% (inactive) |
| N#CC(CCN1CCC(Nc2ccccc2)(c2nnnn2C2CCCCC2)CC1)(c1ccccc1)c1ccccc1 | 3.75% (inactive) |
| CN(C)C(=O)O/N=C(\c1ccccc1)C(F)(F)F | 20.5% (inactive) |
| C1C[N-]CC[N-]1.C1C[N-]CC[N-]1.[Zn] | 99.5% (active) |
| CCC1CN(CC(=O)c2ccc(Br)cc2)CCO1 (centres undefined) | 39.9% (inactive) |
| CCOS(=O)(=O)c1ccc(C)cc1 | 3.35% (inactive) |
| O=NN1CCCCCCC1C(=O)O (centres undefined) | -14.7% (inactive) |
| CC1(C)c2ccccc2C(c2ccccc2)(c2ccccc2)[N+]1(C)C | 52.2% (inactive) |
| O=C(c1ccccc1)N1CC1 | -22.1% (inactive) |
| O=[N+]([O-])c1ccc(O)c(C=NCCN=Cc2cc([N+](=O)[O-])ccc2O)c1.[Zn+2] | -6.05% (inactive) |
| Cc1ccc(S(=O)(=O)N/N=C(\CCN2CCCC2)CC(c2ccccc2)c2c(O)c3ccccc3oc2=O)cc1 (centres undefined) | 20.8% (inactive) |
| O=C1C(Br)=CC2(C=C1Br)CCN=c1c(O)c3c(c(O)c12)=NC=N3 | 20.5% (inactive) |

Assay: NCI Yeast Anticancer Drug Screen. Data for the cln2 rad14 strain (AID 165);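 note: 0% = growth equal to vehicle treated cultures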
Conditions: S. cerevisiae cln2 rad14 strain, at 50.0 µM, active compounds read high
In short: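 Strain: cln2 rad14 yeast, altered in cell cycle control and DNA damage repair. Read-out: growth inhibition vs vehicle.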

| SMILES | growth inhibition |
| --- | --- |
| CCCCCCCCCCC(=O)O | -4.65% (inactive) |
| O=S=NN(CC(Cl)c1ccccc1)CC(Cl)c1ccccc1 (centres undefined) | -47.5% (inactive) |
| CCOP(=O)(OCC)C(O)C(C)C (centres undefined) | -19.8% (inactive) |
| CCOP(=O)(O)C1CCCC(C)[N-]1.CCOP(=O)(O)C1CCCC(C)[N-]1.CCOP(=O)(O)C1CCCC(C)[N-]1.[Ti+3] (centres undefined) | -24.1% (inactive) |
| [C-]#[O+].[C-]#[O+].[C-]#[O+].[C-]#[O+].[C-]#[O+].[CH3][Sn]([Cl])[c]1ccccc1.[Mn] | 88.6% (active) |
| O=C1NC2C(=CC(O)C(O)C2O)c2cc3c(cc21)OCO3 (centres undefined) | 47.1% (inactive) |
| Cc1ccc2c(c1)N(CCCl)c1c(ccc3ccccc13)S2 | -67.9% (inactive) |
| O=C(COc1ccc(Cl)cc1)Nc1ccc(Cl)cc1C(=O)c1ccccc1 | 18.8% (inactive) |
| NC(N)=Nc1nn[nH]n1 | -0.85% (inactive) |
| NNC(=O)Nc1ccc([N+](=O)[O-])cc1[N+](=O)[O-] | 20.2% (inactive) |
| Brc1ccc(Oc2ccc(Br)cc2Br)c(Br)c1 | 2% (inactive) |
| NS(=O)(=O)CC1CC[CH-]CC1.[Cl-].[Cl-].[Cl-].[Cl-].[Cl-].[Sb+5].c1ccncc1 | -12.2% (inactive) |
| Nc1nc(N)c(N)c(N)n1 | -3.05% (inactive) |
| [Cl][Hg][c]1cccs1 | 99.5% (active) |
| CCOP(=O)(NC(C)(C)C)OCC | 8% (inactive) |
| [CH3][Sb]([CH3])([CH3])([I])[I] | -12.7% (inactive) |
| CCOC(OCC)c1ccc(C(F)(F)F)cc1.[C-]#[O+].[C-]#[O+].[C-]#[O+].[Cr] | 4.85% (inactive) |
| OCCSCSCCO | 10.2% (inactive) |
| Cc1cccc(C)c1NC(N)=S | -86.7% (inactive) |
| COC1CCC2NCCNC2C1 (centres undefined) | -22.9% (inactive) |

| SMILES | growth inhibition |
| --- | --- |
| C[C@H](CCC1SC1(C)C)C1CCC2(C)C3=C(CC[C@]12C)[C@@]1(C)CC[C@H](O)C(C)(C)C1CC3 (some centres undefined) | -48.8% (inactive) |
| N#CC[CH2][Sn]([I])([c]1ccccc1)[c]1ccccc1 | 98.5% (active) |
| CCCCCCCCCCCCN(C)C | -6.2% (inactive) |
| CCN1CCOC(O)(c2cc(Cl)cc(Cl)c2Cl)C1 (centres undefined) | -24.7% (inactive) |
| O=P(O)(O)CCc1ccccc1 | -15.8% (inactive) |
| CCOP(N)(=O)SC (centres undefined) | -12.8% (inactive) |
| CC1(C)OP(=O)(c2ccccc2)C=C1Br (centres undefined) | -11.8% (inactive) |
| O=S(=O)(Nc1ccc(-c2ccccc2)cc1)c1ccc([As](=O)(O)O)cc1 | -1.65% (inactive) |
| N#CC(CCN1CCC(Nc2ccccc2)(c2nnnn2C2CCCCC2)CC1)(c1ccccc1)c1ccccc1 | -5.15% (inactive) |
| CN(C)C(=O)O/N=C(\c1ccccc1)C(F)(F)F | 15.4% (inactive) |
| C1C[N-]CC[N-]1.C1C[N-]CC[N-]1.[Zn] | 98.8% (active) |
| CCC1CN(CC(=O)c2ccc(Br)cc2)CCO1 (centres undefined) | 20.6% (inactive) |
| CCOS(=O)(=O)c1ccc(C)cc1 | -0.95% (inactive) |
| O=NN1CCCCCCC1C(=O)O (centres undefined) | -22.8% (inactive) |
| CC1(C)c2ccccc2C(c2ccccc2)(c2ccccc2)[N+]1(C)C | 21.7% (inactive) |
| O=C(c1ccccc1)N1CC1 | 35.5% (inactive) |
| O=[N+]([O-])c1ccc(O)c(C=NCCN=Cc2cc([N+](=O)[O-])ccc2O)c1.[Zn+2] | -15.8% (inactive) |
| Cc1ccc(S(=O)(=O)N/N=C(\CCN2CCCC2)CC(c2ccccc2)c2c(O)c3ccccc3oc2=O)cc1 (centres undefined) | 21.8% (inactive) |
| O=C1C(Br)=CC2(C=C1Br)CCN=c1c(O)c3c(c(O)c12)=NC=N3 | 19.1% (inactive) |
